# Inconclusive results are not listed. Values without a mark were called inactive. Activity calls are given as the source filed them. Calls come from the whole dose curve; as a rule, active = well fitted cell-killing curve with a large enough effect in the repeat runs; inconclusive = weak or mixed curves, or effect the other way; inactive = no such curve, though single readings can be large or run the other way.
# Test: qHTS assay to identify small molecule antagonists of the progesterone receptor (PR) signaling pathway - cell viability counter screen (AID 1346798); note: nearly all actives have a fitted effect of over 50% in size
# Settings: PR-UAS-bla HEK293T viability, CellTiter-Glo luminescence, 16 h; series mostly up to 92.4 µM; activity change, negative = cytotoxicity: at the top concentration
# From the text: National Center for Advancing Translational Sciences [NCATS]
# NIH Chemical Genomics Center [NCGC]
# U.S. Environmental Protection Agency [EPA]
# National Institutes of Environmental Health Sciences [NIEHS]
# National Toxicology Program [NTP]
# U.S. Food and Drug Administration [FDA]
# Progesterone receptor (PR), a nuclear hormone receptor, plays an important role in development, metabolic homeostasis and reproduction. It is activated by the steroid hormone progesterone. Endocrine disrupting chemicals (EDCs) and their interactions with steroid hormone receptors like PR causes disruption of normal endocrine function. To identify the compounds that inhibit PR signaling, a PR-UAS-bla GripTite cell line i.e. PR-UAS-bla HEK293T (Invitrogen, Carlsbad, CA, USA) containing a beta-lactamase reporter gene under the control of an UAS response element was used to screen Tox21 10K compound library. The cytotoxicity of the Tox21 compound library against the PR-bla cell line was tested in parallel by measuring the cell viability using CellTiter-Glo assay in the same wells.
# Tox21 Assay Protocol Summary:
# PR-UAS-bla HEK293T cells were dispensed at 3,000 cells/4 uL of assay medium containing 2% charcoal stripped FBS per well into black wall/clear-bottom 1536-well plates using a Multidrop Combi (ThermoFisher Scientific, Waltham, MA) dispenser. After the assay plates were incubated at a 37C and 5% CO2 for 4 hr, 23 nL of compounds dissolved in DMSO, positive controls or DMSO only was transferred to the assay plate by a Pintool station (Kalypsys, San Diego, CA), followed by addition of 1 uL of R5020 in assay medium using a Flying Reagent Dispenser (FRD, Aurora Discovery, San Diego, CA). The plates were incubated at 37C and 5% CO2 for 16 hr. Then 1 uL of LiveBLAzer B/G FRET substrate was added using a Flying Reagent Dispenser, the plates were incubated at room temperature for 2 hours, and fluorescence intensity was measured by an Envision plate reader (PerkinElmer, Shelton, CT). For cell viability readout that measures cytotoxicity, 4 uL/well of CellTiter-Glo reagent was added into the assay plates using a FRD. After 30 min incubation at room temperature, the luminescence intensity in the plates was measured using a ViewLux (PerkinElmer) plate reader.
# % is set by controls: 0 for no effect and ±100 for the full control effect; potency is the fitted concentration of half-maximal effect.
SMILES,"activity change, negative = cytotoxicity",Potency
COC(=O)C(c1ccccc1)C1CCCCN1 (stereo not given),16.2%,–
CN1CCC(O)(c2ccc(F)cc2)C(C(=O)c2ccc(F)cc2)C1 (stereo not given),2.12% [at 42.5 µM],–
C(CCOCC1CO1)COCC1CO1 (stereo not given),-0.831%,–
[As]#[In],16.5%,–
COc1ccc(C(=O)N2CCCC2=O)cc1,-11.2% [at 42.5 µM],–
Nc1ccccc1Cl,-0.527%,–
COc1cc(OC)nc(Sc2cccc(Cl)c2C(=O)O)n1,-2.63%,–
CCOP(=S)(OCC)Oc1ncn(-c2ccccc2)n1,8.84%,–
ClC(Cl)C(Cl)Cl,21.2%,–
ClC(Br)Br,-1.47%,–
CC(CCc1ccccc1)NC(C)C(O)c1ccc(O)cc1 (stereo not given),-25.8% [at 42.5 µM],–
CCOP(=S)(OCC)Oc1cc(-c2ccccc2)on1,-6.65%,–
Fc1cc(Br)ccc1CBr,2.32% [at 42.5 µM],–
COCC(=O)N(c1c(C)cccc1C)N1CCOC1=O,6.03%,–
c1cc2c(c(N3CCNCC3)c1)OCCO2,-6.05% [at 42.5 µM],–
CCS(=O)(=O)C(C)(C)S(=O)(=O)CC,-11.4% [at 42.5 µM],–
COc1cc(OC)nc(Oc2cccc(Oc3nc(OC)cc(OC)n3)c2C(=O)O)n1,-9.63%,–
CCCCC(=O)Cl,-14.5%,–
CCOC(=O)/C=C(C)/C=C/C[C@@H](C)CCCC(C)C,10.2%,–
c1coc(-c2nc3ccccc3[nH]2)c1,4.74%,–

SMILES,"activity change, negative = cytotoxicity",Potency
O=C1OC(=O)C2C1C1(Cl)C(Cl)=C(Cl)C2(Cl)C1(Cl)Cl (stereo not given),1.25%,–
COP(=S)(OC)Oc1ccc(S(N)(=O)=O)cc1,13.1% [at 42.5 µM],–
O=C1OC(c2ccc(O)c(S(=O)(=O)O)c2)(c2ccc(O)c(S(=O)(=O)O)c2)c2c(Br)c(Br)c(Br)c(Br)c21,0.217% [at 42.5 µM],–
Cc1ccccc1CO[C@@H]1C[C@@]2(C(C)C)CC[C@]1(C)O2,-5.78%,–
N#CCBr,-6.27%,–
CC(C)CC(N(C)C)C1(c2ccc(Cl)cc2)CCC1 (stereo not given),21.6% [at 42.5 µM],–
Cc1cc(C)nc(Nc2ccccc2)n1,9.02%,–
C[C@@H]1CN(C2CCC(C#N)(c3ccc(F)cc3)CC2)CC[C@]1(C(=O)O)c1ccccc1 (stereo not given in full),17.2% [at 42.5 µM],–
Nc1cnn(-c2ccccc2)c(=O)c1Cl,0.697%,–
[Cl][Sn]([Cl])([Cl])[Cl],12.6%,–
C1CCC(C2CCCCC2)CC1,–,15.4 µM (active)
Cc1nc(N)nc(N)n1,-7.1%,–
CCOP(=S)(Oc1cnc(C(C)(C)C)nc1)OC(C)C (stereo not given),-15%,–
COC(=O)COc1ccc(Cl)cc1Cl,2.92%,–
N#CCNCC#N,-12.4%,–
COc1cccc(C(=O)NN(C(=O)c2cc(C)cc(C)c2)C(C)(C)C)c1C,17.4%,–
CCOC(=O)CP(=O)(OCC)OCC,-0.536%,–
OC(Cn1cncn1)(c1ccc(F)cc1)c1ccccc1F (stereo not given),-1.59%,–
O=[N+]([O-])c1cc(Cl)c(Cl)c(Cl)c1,-22%,–
CN1CCN(C(=O)O[C@H]2c3nccnc3C(=O)N2c2ccc(Cl)cn2)CC1,-3.22% [at 42.5 µM],–
